PP5 inh: PP5 phosphatase inhibitors, primary screen, biochemical, fluorescence | Serine/threonine-protein phosphatase 5 (Homo sapiens), P53041 | purified PP5c, OMFP substrate fluorescence | inhibition, % at 6.7 µM | 0.18% of 320,000 active | AID 1987, 2009;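 active = inhibition above the campaign's mean inhibition across all tested compounds plus 3 SD, cut at about 9.5% in these data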
Target sequence (P53041 whole entry, looked up): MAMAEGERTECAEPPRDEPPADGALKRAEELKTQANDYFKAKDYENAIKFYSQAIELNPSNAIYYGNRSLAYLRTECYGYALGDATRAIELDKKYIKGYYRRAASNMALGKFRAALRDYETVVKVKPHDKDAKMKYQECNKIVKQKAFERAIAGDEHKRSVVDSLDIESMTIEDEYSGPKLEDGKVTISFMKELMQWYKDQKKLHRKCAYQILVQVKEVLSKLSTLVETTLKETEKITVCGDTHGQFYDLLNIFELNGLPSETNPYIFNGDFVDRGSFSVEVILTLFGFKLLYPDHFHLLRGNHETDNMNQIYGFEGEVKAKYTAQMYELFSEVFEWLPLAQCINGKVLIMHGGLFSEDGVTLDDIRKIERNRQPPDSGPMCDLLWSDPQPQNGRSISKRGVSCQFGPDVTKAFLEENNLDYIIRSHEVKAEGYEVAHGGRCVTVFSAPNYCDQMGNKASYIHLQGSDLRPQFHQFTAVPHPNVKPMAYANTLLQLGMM
PAFAH2 FP inh: PAFAH2 enzyme inhibitors, primary screen, biochemical, fluorescence polarization, human; Platelet-activating factor acetylhydrolase 2, cytoplasmic (Homo sapiens), Q99487; recombinant PAFAH2, FP-rhodamine activity probe; inhibition, % at 3.39 µM; 0.99% of 340,000 active; AID 492956, 2010;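 active = inhibition above the mean over all tested compounds plus 3 SD, cut at about 30% in these data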;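 note: inhibitors block probe labeling of enzyme so polarization drops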
pPAFAH FP inh: pPAFAH enzyme inhibitors, primary screen, biochemical, fluorescence polarization, human; inhibition, % at 3.39 µM; 1.5% of 330,000 active; recombinant pPAFAH, FP-rhodamine probe fluorescence polarization; AID 463082, 2010;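 active = inhibition above the mean inhibition across the screen plus 3 SD, cut at about 25% in these data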;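 note: inhibitors block binding of the rhodamine activity-based probe so polarization drops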
Fh CTSL1 inh: Fasciola hepatica cathepsin L1 inhibitors, primary screen, counter-screen for PFM18AAP inhibitor project, biochemical, QFRET, fluorogenic peptide substrate; inhibition, % at 5.96 µM; AID 1906, 2009; recombinant F. hepatica cathepsin L1, Z-Leu-Arg-MCA fluorescence; 0.49% of 300,000 active;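 active = inhibition above the mean of all tested compounds plus 3 SD, set per screening campaign, cut at about 17% in these data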
PAFAH1B2 FP inh: PAFAH1B2 enzyme inhibitors, primary screen, biochemical, fluorescence polarization, human. Platelet-activating factor acetylhydrolase IB subunit alpha2 (Homo sapiens), P68402. recombinant PAFAH1B2, FP-rhodamine activity probe. inhibition, % at 3.39 µM. 1.2% of 340,000 active. AID 492953, 2010;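 active = inhibition above the mean of all tested compounds plus 3 SD, cut at about 24% in these data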
PAFAH1B3 FP inh: PAFAH1B3 enzyme inhibitors, primary screen, biochemical, fluorescence polarization, human; AID 492972, 2010; recombinant PAFAH1B3, FP-rhodamine probe; 0.28% of 340,000 active; Platelet-activating factor acetylhydrolase IB subunit alpha1 (Homo sapiens), Q15102; inhibition, % at 3.39 µM;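 active = inhibition above the screen-wide average of all tested compounds plus 3 SD, cut at about 25% in these data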
Target sequence (Q15102 whole entry, looked up): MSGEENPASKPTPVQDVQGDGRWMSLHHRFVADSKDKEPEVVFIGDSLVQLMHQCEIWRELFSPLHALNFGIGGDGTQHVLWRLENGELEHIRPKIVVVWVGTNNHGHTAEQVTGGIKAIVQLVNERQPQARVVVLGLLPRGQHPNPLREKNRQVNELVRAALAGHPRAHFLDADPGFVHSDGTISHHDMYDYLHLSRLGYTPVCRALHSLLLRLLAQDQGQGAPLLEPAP
PAFAH2 confirm: PAFAH2 enzyme inhibitors, confirmation, biochemical, fluorescence polarization, human; recombinant PAFAH2, FP-rhodamine activity probe; 65% of 2,300 active; shares compounds with PAFAH2 FP inh; inhibition, % at 3.39 µM;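 active = mean inhibition over three repeats above a set limit taken from the earlier primary screen, cut at about 30% in these data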;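 note: inhibitor blocks binding of rhodamine activity probe so polarization falls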
Large screens that a line does not name were inactive (follow-up assays come after a bar, where shown). This is a sample that favours compounds with a hit; in the whole collection about 3% have one here.

N#CC1(NC(=O)COC(=O)c2nc(Cl)ccc2Cl)CCCCC1	none
O=C(COC(=O)CCCN1C(=O)c2cccc3cccc(c23)C1=O)Nc1cccc(C(F)(F)F)c1	PAFAH2 FP inh 36 | PAFAH2 confirm 33
Cc1cc(CN(C)C(=O)c2ccc(OC3CCN(CCc4ccccc4)CC3)cc2)on1	none
Cc1ccsc1C(=O)OCC(=O)N(C)C1CCCCC1	PAFAH2 FP inh 36 (no result: PP5 inh, Fh CTSL1 inh) | PAFAH2 confirm inactive
O=C(COC(=O)/C=C/c1cccc(C(F)(F)F)c1)NC(=O)NC1CCCC1	none (no result: PP5 inh, pPAFAH FP inh, Fh CTSL1 inh)
Cc1ccc(NC(=O)C(=O)NCCCN2CC(C(=O)O)CC2=O)cc1 (configuration not stated)	none
CCN1C(=O)[C@@H]2[C@@H](c3ccc(-c4ccc(C(C)=O)cc4)c(OC)c3)N3CCCC[C@@]3(C(=O)OC)[C@@H]2C1=O	none
O=C(OCC(=O)N1CCc2ccccc21)c1cc(S(=O)(=O)N2CCOCC2)ccc1F	none (no result: PP5 inh, pPAFAH FP inh, Fh CTSL1 inh)
Nc1ncnc2c1ncn2[C@@H]1O[C@H](CNS(=O)(=O)c2ccc3c(c2)CCN(C(=O)C(F)(F)F)C3)[C@@H](O)[C@H]1O	none (no result: PP5 inh, Fh CTSL1 inh)
O=C(C1CC(=O)N(C2CCCCC2)C1)N1CCN(c2cccc(C(F)(F)F)c2)CC1 (configuration not stated)	none
O=C(Cc1c[nH]c2ccccc12)N1CCN(S(=O)(=O)c2ccc(Cl)cc2)CC1	none (no result: PP5 inh, pPAFAH FP inh, Fh CTSL1 inh)
CC(=O)NC1=C(Nc2ccc(N(C)C)cc2)C(=O)c2ccccc2C1=O	none
CC(NC(=O)COC(=O)/C(=C/c1cccs1)c1cccs1)c1ccccc1 (configuration not stated)	none
COc1cc(C(=O)OCC(=O)Nc2ccc(C)cc2)cc(OC)c1OC	PAFAH2 FP inh 31 | PAFAH2 confirm inactive
O=[N+]([O-])c1cc2c(cc1C=Nc1ccccc1)OCO2	none
CN(C)c1ccc(NC(=O)COC(=O)c2ccc3c(c2)OCO3)cc1	PAFAH2 FP inh 32 (no result: PP5 inh, Fh CTSL1 inh) | PAFAH2 confirm inactive
O=C(O)CN1C(=O)/C(=C\c2ccccc2OCc2ccc(F)cc2)SC1=S	PAFAH2 FP inh 39 | PAFAH2 confirm 35
Cc1ccc(C(C)C)c(OCC(=O)NS(=O)(=O)c2ccc(Cl)cc2)c1	none
O=C(CCc1nnc(CCCc2ccccc2)o1)NCCc1ccco1	none
Cc1nnc2sc(SCC(=O)N3CCCCC3)nn2c1=O	none
COc1ccc(-c2cc(C(=O)Nc3cc(C)on3)no2)cc1OC	PAFAH2 FP inh 62 | PAFAH2 confirm inactive
O=C(Nc1ccccc1C(=O)NC(Cc1ccccc1)C(=O)NC1CCCCC1)c1ccccc1 (configuration not stated)	none
O=C(COC(=O)CC1CCCC1)Nc1ccc(Cl)cc1	PAFAH2 FP inh 80 (no result: PP5 inh, pPAFAH FP inh, Fh CTSL1 inh) | PAFAH2 confirm 74
CCCCNC(=O)c1onc(CSc2ccccc2CC)c1C(=O)O	PAFAH2 FP inh 58 | PAFAH2 confirm 44
N#Cc1ccccc1CSCCNC(=O)Cc1c(F)cccc1Cl	none
O=C(/C=C/c1ccc(Cl)cc1)NCc1cccs1	none
COc1ccc(NCC(=O)NN=C2CCS(=O)(=O)c3ccc(F)cc32)cc1	none (no result: PP5 inh, PAFAH2 FP inh, Fh CTSL1 inh, PAFAH1B2 FP inh, PAFAH1B3 FP inh)
CC1CC1C(=O)OCC(=O)NCc1ccc(Cl)cc1Cl (configuration not stated)	PAFAH2 FP inh 62 | PAFAH2 confirm 53
Nc1ccc(C(=O)OCC(=O)N2CCc3ccccc3C2)cc1[N+](=O)[O-]	PAFAH2 FP inh 50.9 | PAFAH2 confirm 45.7
Cc1cc(C)c(NC(=O)COC(=O)C23CC4CC(CC(O)(C4)C2)C3)c(Cl)c1	PAFAH2 FP inh 47 (no result: PP5 inh, Fh CTSL1 inh) | PAFAH2 confirm 34
CC(=O)c1ccc(NC(=O)COC(=O)C2C3CC4OC(=O)C2C4C3)cc1 (configuration not stated)	none
CCOC(=O)C/C(C)=N/NC(=O)CNc1cccc(Cl)c1C	PAFAH2 FP inh 72 | PAFAH2 confirm 63
CC1=NOC(=O)/C1=C\c1ccc(-c2cccc(Cl)c2)o1	PAFAH2 FP inh 31 | PAFAH2 confirm inactive
CN(C)c1nc(Oc2ccc(C(=O)OCC(=O)Nc3ccccc3)cc2)nc(N(C)C)n1	PAFAH2 FP inh 90 | PAFAH2 confirm 76
O=C1CCCN1C(=O)COc1ccccc1[N+](=O)[O-]	PAFAH2 FP inh 30 | PAFAH2 confirm inactive
CCN(CC)S(=O)(=O)c1ccc(/C=C/C(=O)OCC(=O)NCc2cccs2)cc1	PAFAH2 FP inh 93.0 (no result: Fh CTSL1 inh) | PAFAH2 confirm 80.0
CC(/C=C1\SC(=S)N(C(C(=O)O)C(C)C)C1=O)=C\c1ccccc1 (configuration not stated)	none
CCOC(=O)c1sc2nc3c(SCCC#N)cc(C(=O)c4cc(F)ccc4O)cn3c(=O)c2c1C	none
Cc1nnc(SCC2=C(C(=O)O)N3C(=O)C(NC(=O)Cc4ccccc4)C3SC2)s1 (configuration not stated)	PAFAH2 FP inh 79 (no result: Fh CTSL1 inh) | PAFAH2 confirm 65
NC(=O)c1ccc(NC(=O)COC(=O)c2ccc3c(c2)OCCO3)cc1	none
O=C(COC(=O)c1cc(S(=O)(=O)N2CCOCC2)ccc1O)Nc1cc(S(=O)(=O)N2CCCC2)ccc1Cl	PAFAH2 FP inh 77 | PAFAH2 confirm 76
Oc1[nH]c2ccccc2c1N=Nc1nc2ccccc2s1	PAFAH2 FP inh 52 | PAFAH2 confirm inactive
CCCOC(=O)N[C@@H]1C(=O)N2C(C(=O)OCCC)=C(C)CS[C@H]12	none
N#Cc1ccccc1NC(=O)COC(=O)c1ccc(F)cc1F	PAFAH2 FP inh 46 | PAFAH2 confirm inactive
CCC(C)NC(=O)c1ccc(Cl)c(S(=O)(=O)Nc2ccccc2N2CCOCC2)c1 (configuration not stated)	none (no result: Fh CTSL1 inh)
Clc1ccc(C2Nc3cccc4cccc(c34)N2)c(Cl)c1	none (no result: PP5 inh, pPAFAH FP inh, Fh CTSL1 inh)
Cc1ccccc1-c1nc2sc3c(c2c(=O)o1)CCC3	PAFAH2 FP inh 76 | PAFAH2 confirm 80
Cc1ccsc1C(=O)OCC(=O)NC1CCCC1	PAFAH2 FP inh 63 (no result: Fh CTSL1 inh) | PAFAH2 confirm 47
C=CCN1C(=O)/C(=C2/Sc3ccccc3N2CCCS(=O)(=O)O)SC1=S	PAFAH2 FP inh 34, pPAFAH FP inh 25 | PAFAH2 confirm inactive
Cc1ccc(CO/N=C/c2c(O)cc(C)oc2=O)cc1	PAFAH2 FP inh 37 | PAFAH2 confirm inactive
COc1ccc(Cl)cc1N1C(=NC(=O)C2CCCCC2)SC2CS(=O)(=O)CC21 (configuration not stated)	none
O=C(CCCCl)Nc1c2c(nn1-c1ccccc1)CSC2	none
COc1cccc(/C=C2/Oc3ccccc3N(CC(=O)NCC3CCCO3)C2=O)c1 (configuration not stated)	none
